# Experimental data taken from publication PMC7862700, “An all-to-all approach to the identification of sequence-specific readers for epigenetic DNA modifications on cytosine”.
# Key:
# Assay in all cases: DAPPL (digital affinity profiling via proximity ligation, sequencing); 10 mM Tris-HCl pH 7.5, 50 mM NaCl, 1 mM DTT, 4% glycerol, room temperature, 30 min; GST-TFs on glutathione beads, 16-mer random dsDNA library, 0.1% formaldehyde crosslink after washing; high values mean tight binding
# Details in all cases: protein: recombinant; tags: N-terminal GST; dsDNA, one strand shown
# FLI1 = target: T1, FLI1 (Homo sapiens, UniProt Q01543 1-452)
# T1 sequence: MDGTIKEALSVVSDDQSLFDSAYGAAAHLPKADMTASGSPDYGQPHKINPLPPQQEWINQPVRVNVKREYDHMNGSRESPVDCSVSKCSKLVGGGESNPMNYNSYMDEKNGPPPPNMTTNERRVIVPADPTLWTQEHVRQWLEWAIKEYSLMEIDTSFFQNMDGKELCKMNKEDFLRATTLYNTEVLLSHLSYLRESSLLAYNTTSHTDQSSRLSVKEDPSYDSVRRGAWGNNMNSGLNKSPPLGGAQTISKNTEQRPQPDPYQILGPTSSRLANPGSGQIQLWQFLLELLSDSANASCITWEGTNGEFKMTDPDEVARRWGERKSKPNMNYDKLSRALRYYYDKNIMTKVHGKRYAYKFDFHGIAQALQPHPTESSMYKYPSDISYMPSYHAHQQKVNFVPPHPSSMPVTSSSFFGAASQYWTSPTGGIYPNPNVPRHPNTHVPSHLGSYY
# Method in brief: (§1)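 Each value of binding signal is a hexamer's read frequency for a factor divided by the same hexamer's frequency in the tag-only sample. Barcoded, bead-captured GST fusions of human transcription factors made in yeast were pooled with that sample and incubated with 200 nmole of a random double-stranded 16-mer DNA library in Tris/NaCl/DTT/glycerol buffer at room temperature for 30 min. Washing, 0.1% formaldehyde crosslinking, proximity ligation, PCR and Illumina NextSeq500 sequencing followed.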
# ELK1 = target: T2, ELK1 (Homo sapiens, UniProt P19419 1-428)
# T2 sequence: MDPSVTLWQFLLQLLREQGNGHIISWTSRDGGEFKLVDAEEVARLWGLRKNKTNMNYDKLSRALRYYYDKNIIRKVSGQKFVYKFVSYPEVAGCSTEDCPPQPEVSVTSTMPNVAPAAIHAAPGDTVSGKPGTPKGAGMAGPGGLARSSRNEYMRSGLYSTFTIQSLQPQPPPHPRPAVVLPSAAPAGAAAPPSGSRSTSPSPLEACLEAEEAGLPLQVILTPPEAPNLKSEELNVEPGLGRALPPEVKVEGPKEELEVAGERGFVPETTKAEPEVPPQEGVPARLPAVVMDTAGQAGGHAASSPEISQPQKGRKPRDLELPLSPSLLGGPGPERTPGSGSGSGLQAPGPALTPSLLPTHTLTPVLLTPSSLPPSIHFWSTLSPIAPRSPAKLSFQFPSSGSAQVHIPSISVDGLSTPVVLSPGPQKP
# Method in brief: as §1
# GABPA = target: T3, GABPA (Homo sapiens, UniProt Q06546 1-454)
# T3 sequence: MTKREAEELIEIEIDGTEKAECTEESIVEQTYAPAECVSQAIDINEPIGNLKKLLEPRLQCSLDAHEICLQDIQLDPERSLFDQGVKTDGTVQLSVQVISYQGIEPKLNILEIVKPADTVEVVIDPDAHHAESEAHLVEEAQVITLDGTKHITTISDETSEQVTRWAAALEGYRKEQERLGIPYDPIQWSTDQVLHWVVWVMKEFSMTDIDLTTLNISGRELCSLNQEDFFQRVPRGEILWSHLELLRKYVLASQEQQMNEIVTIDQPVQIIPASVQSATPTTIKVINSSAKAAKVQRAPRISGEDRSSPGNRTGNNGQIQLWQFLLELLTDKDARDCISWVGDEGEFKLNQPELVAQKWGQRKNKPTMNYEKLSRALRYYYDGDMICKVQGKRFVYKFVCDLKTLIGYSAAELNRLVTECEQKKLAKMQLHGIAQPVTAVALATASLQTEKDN
# Method in brief: as §1
# ERG = target: T4, ERG (Homo sapiens, UniProt P11308 1-479)
# T4 sequence: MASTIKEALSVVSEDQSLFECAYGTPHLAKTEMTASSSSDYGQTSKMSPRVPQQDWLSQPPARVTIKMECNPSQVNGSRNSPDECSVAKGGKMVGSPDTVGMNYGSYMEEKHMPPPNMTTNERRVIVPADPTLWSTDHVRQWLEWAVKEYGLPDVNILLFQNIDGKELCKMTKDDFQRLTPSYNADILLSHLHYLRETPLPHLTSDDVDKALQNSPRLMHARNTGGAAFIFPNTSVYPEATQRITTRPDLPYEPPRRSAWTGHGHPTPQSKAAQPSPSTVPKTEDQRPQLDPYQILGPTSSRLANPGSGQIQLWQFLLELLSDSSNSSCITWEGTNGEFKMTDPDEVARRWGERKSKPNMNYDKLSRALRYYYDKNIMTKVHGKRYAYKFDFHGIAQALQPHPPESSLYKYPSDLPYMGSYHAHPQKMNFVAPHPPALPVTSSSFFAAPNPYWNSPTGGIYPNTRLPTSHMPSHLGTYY
# Method in brief: as §1
# ELF1 = ELF1 (Homo sapiens, UniProt P32519 1-619)
# ELF1, sequence (P32519 whole entry): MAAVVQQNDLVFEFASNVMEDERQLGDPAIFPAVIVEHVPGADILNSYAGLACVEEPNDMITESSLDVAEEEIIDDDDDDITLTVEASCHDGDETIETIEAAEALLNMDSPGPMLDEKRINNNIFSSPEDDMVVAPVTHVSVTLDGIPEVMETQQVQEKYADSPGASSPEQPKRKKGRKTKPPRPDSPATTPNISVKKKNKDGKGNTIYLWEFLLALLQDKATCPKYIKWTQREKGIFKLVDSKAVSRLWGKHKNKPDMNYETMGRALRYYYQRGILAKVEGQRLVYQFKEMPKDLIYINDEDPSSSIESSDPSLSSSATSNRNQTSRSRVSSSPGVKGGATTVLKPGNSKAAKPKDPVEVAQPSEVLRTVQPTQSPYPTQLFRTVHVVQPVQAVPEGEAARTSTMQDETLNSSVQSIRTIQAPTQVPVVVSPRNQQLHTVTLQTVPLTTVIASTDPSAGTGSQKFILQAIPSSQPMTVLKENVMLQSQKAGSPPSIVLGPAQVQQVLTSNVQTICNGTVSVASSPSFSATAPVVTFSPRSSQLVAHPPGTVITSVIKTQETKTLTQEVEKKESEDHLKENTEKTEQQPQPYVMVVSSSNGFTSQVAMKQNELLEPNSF
# Method in brief: as §1
# EHF = target: T5, EHF (Homo sapiens, UniProt Q9NZC4 1-300)
# T5 sequence: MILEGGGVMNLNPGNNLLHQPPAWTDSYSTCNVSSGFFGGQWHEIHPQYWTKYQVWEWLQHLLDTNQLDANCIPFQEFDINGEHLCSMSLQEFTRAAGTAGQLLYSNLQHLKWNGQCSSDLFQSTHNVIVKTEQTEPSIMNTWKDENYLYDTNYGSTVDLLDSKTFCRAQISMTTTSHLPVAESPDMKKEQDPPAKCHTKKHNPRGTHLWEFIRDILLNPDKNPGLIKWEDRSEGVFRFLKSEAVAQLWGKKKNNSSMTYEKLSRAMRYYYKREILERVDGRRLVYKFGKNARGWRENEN
# Method in brief: as §1
# SPI1 = SPI1 (Homo sapiens, UniProt P17947 1-270)
# Method in brief: as §1
# SPIB = SPIB (Homo sapiens, UniProt Q01892 1-262)
# SPIB, sequence (Q01892 whole entry): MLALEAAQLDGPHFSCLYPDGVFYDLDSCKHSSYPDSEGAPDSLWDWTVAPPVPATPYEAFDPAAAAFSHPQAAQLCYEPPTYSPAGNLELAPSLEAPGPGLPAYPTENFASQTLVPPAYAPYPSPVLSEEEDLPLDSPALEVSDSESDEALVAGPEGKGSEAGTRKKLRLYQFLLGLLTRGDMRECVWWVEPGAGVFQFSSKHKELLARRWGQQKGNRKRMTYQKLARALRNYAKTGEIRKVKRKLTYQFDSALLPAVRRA
# Method in brief: as §1
# ELK3 = target: T6, ELK3 (Homo sapiens, UniProt P41970 1-407)
# T6 sequence: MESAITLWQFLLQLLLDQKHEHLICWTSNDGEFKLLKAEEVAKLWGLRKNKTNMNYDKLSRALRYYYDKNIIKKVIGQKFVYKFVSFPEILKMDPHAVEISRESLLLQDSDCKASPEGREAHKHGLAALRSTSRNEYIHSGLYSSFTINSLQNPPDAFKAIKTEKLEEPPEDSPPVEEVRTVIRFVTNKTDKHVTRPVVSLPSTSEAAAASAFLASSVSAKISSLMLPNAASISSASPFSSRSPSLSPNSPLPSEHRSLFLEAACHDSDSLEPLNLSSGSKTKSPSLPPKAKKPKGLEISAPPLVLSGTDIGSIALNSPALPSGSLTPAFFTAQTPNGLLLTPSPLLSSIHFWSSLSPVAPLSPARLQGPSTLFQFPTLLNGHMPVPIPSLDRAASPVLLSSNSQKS
# Method in brief: as §1
sequence,measurement,setting,value
CGTTCG,binding signal,FLI1,"1.15 fold enrichment (6-mer frequency, TF over GST control)"
same,binding signal,ELK1,"1.14 fold enrichment (6-mer frequency, TF over GST control)"
same,binding signal,GABPA,"1.23 fold enrichment (6-mer frequency, TF over GST control)"
same,binding signal,ERG,"1.17 fold enrichment (6-mer frequency, TF over GST control)"
same,binding signal,ELF1,"1.22 fold enrichment (6-mer frequency, TF over GST control)"
same,binding signal,EHF,"1.25 fold enrichment (6-mer frequency, TF over GST control)"
same,binding signal,SPI1,"1.1 fold enrichment (6-mer frequency, TF over GST control)"
same,binding signal,SPIB,"1.14 fold enrichment (6-mer frequency, TF over GST control)"
same,binding signal,ELK3,"1.24 fold enrichment (6-mer frequency, TF over GST control)"
